According to ChEMBL document CHEMBL3988442, “University of Dundee, Small-Polar-MMV Screening Library” (2021):
The whole screen tested about 48,000 compounds, of which about 13,000 (27%) showed an effect of 50% or more. This is one part of the list.

What follows are compounds tested on Wolbachia pipientis (assay: Anti-Wolbachia Cell-Based Screen). Conditions: 5 µM.
Assay type: functional
Design: scale not given: in the data most compounds retested in dose-response had high values

| Structure (SMILES) | Percent Effect [%] |
| --- | --- |
| Cc1cc(-c2cnc(NCc3ccc4c(c3)OCO4)nc2C(C)C)on1 | 111.2 |
| Cn1cnc2c1CCN(CC(=O)N(Cc1ccccc1F)C1CC1)C2 | -0.08141 |
| Cc1cccc(S(=O)(=O)N2C[C@@H]3C[C@@H](c4nnc(C)[nH]4)O[C@@H]3C2)c1 | 102.4 |
| CCOCCn1c(=O)[nH]c2cc(C(=O)N(C)Cc3ccno3)ccc21 | 10.95 |
| CN1CCC(N2CCC[C@H]2c2nc(-c3cncnc3N)no2)CC1 | -6.986 |
| CC(=O)N1CCCN(Cc2ccon2)c2ccccc21 | 1.908 |
| Cc1nc(C)n(CC2CCCN(CCOc3cccc(C#N)c3)C2)n1 (centres undefined) | -2.683 |
| NC(=O)NCC(=O)N1C[C@H]2CC[C@@H]1CN(C1Cc3ccccc3C1)C2 | -1.297 |
| Cc1ncc(CN(C)CC(O)c2cccc(C(F)(F)F)c2)s1 (centres undefined) | 2.292 |
| CN(C)C(=O)NC1COC2(CCN(Cc3ccco3)CC2)C1 (centres undefined) | -11.16 |
| COc1ccc(CNC(=O)CCSCc2csc(C)n2)cn1 | 99.67 |
| CN(Cc1ccco1)Cc1ccccc1CNC(=O)c1ccc[nH]1 | 22.22 |
| CC(C)N1CCC(N2CCCC(C(=O)NCC3(C)COC3)C2)CC1 (centres undefined) | -5.464 |
| O=C(CNc1cccc(S(=O)(=O)C(F)F)c1)Nc1ccccc1 | 9.714 |
| CCc1cnc(N2C[C@H]3CCCC(N(C)Cc4ccccn4)[C@H]3C2)nc1 (some centres undefined) | -24.97 |
| CCC(CO)N(Cc1ccsc1)Cc1ccc(-c2ccn[nH]2)s1 (centres undefined) | -9.048 |
| CN(C(=O)C(c1c(F)cccc1Cl)N(C)C)c1nccs1 (centres undefined) | 2.736 |
| Cc1nc(CCN(C)C(=O)CCNC(=O)c2ccccc2F)no1 | -9.414 |
| O=C(NCc1nnc2n1CCCC2)N(Cc1ccccc1F)C1CC1 | -10.57 |
| O=C(NCc1ccco1)Nc1cccc(S(=O)(=O)C(F)F)c1 | 12.8 |
| Nc1nc(CN2CCCC(Cn3cncn3)C2)nc2ccccc12 (centres undefined) | -7.621 |
| O=C(C1CCOCC1)N1C[C@H]2C[C@H](OCc3ccccc3)C[C@H]2C1 | 85.95 |
| O=C(C1CC1)N1CCCC(c2nc(O)cc(-c3ccncc3)n2)C1 (centres undefined) | 87.21 |
| N#Cc1cccc(CN2C[C@@H](NC(=O)C3CC3)[C@H]3OCCC[C@H]32)c1 | 101.9 |
| CCCn1[nH]cc/c1=N\C(=O)CN1CCC[C@H]1CO | 0.9827 |

| Structure (SMILES) | Percent Effect [%] |
| --- | --- |
| COCCNC(=O)C[C@@H]1COC[C@H]2CN(CC3CCOCC3)C[C@@H]12.O=C(O)C(F)(F)F | 95.67 |
| Cc1nc(C)n(CC2CCCCN2CC(=O)NC2CCOCC2)n1 (centres undefined) | -3.575 |
| Cc1cc(C)n(C2CN(C(=O)Cn3c(=O)c(C)nc4ccccc43)C2)n1 | -1.32 |
| COc1ccc(CN2CCCCC2CNC(=O)OC(C)(C)C)cc1F (centres undefined) | 23.02 |
| CCO[C@@H]1CC[C@H]2[C@H]1OCCN2S(=O)(=O)C1CC1 | 110.7 |
| Cc1cccc(S(=O)(=O)N2CCCc3c(c(=O)n(C)n3C)C2)c1 | -4.559 |
| COCc1nc(CNc2cccc(-c3ncon3)c2)cs1 | -4.875 |
| Cc1noc(OCCOc2cccc(C#N)c2)n1 | 0.996 |
| FC(F)(F)Sc1ccccc1NCc1nc(C2CC2)no1 | 0.6009 |
| Cc1cccc(CN2C[C@H]3CCC[C@@]3(COCc3csc(C)n3)C2)n1.O=C(O)C(F)(F)F.O=C(O)C(F)(F)F | -5.241 |
| CCn1cc2c(n1)C(COCC1CC1)CN(c1ccc(C)nn1)C2 (centres undefined) | 10.52 |
| Cc1ccc([C@@H]2CN(C(=O)c3ccsc3)C[C@H]2NC(=O)C2CC2)cc1 | -0.5207 |
| O=C(CCN1CCCCO1)N1CC[C@H](O)[C@@H](O)C1 | -19.59 |
| Cc1nn(C)c(NC(=O)C2SCCc3ccccc32)c1C (centres undefined) | -51.32 |
| CCS(=O)(=O)CC(=O)Nc1ccccc1N1CCc2ccccc21 | -1.356 |
| Cn1ccnc1CN1C(=O)CO[C@H]2CN(Cc3ccccc3O)C[C@H]21 | -13.53 |
| CC(=O)NCCC(=O)Nc1sccc1C(=O)C(C)(C)C | 21.69 |
| Cc1ccc(Oc2ncccc2CNC(=O)C2COC(=O)N2)c(F)c1F (centres undefined) | 65.92 |
| CN1[C@H]2CC[C@@H]1CN(C(=O)CCc1csc(N)n1)CC2 | 2.348 |
| O=C(COCC1CC1)Nc1cc(-c2ccc(Br)s2)n[nH]1 | -5.562 |
| CCn1ccnc1C1CCCN(C(=O)c2sc(C)nc2C)C1 (centres undefined) | -9.404 |
| CNC(=O)C1CN(C(=O)c2ccccc2)Cc2cn(C)nc21 (centres undefined) | 107.7 |
| CN(C)c1ccc(CCCNC(=O)NCC(O)c2ccsc2)cc1 (centres undefined) | 3.16 |
| COCCN1CC(C(=O)NCc2cccnc2-n2cccn2)CC1=O (centres undefined) | 120.6 |
